{
  "source": "PubChem BioAssay (EPA / NIEHS)",
  "note": "Where “and” joins values, the source holds several entries; their conditions need not be identical. Equal entries are not always repeated. Calls of active or inactive are those of the source. How the source made its calls: active means hit-call score of the fitted dose curve at least 0.9, where 1 is the maximum; inactive means score below 0.9.",
  "data": [
    {"read-out": "Urokinase-type plasminogen activator receptor (uPAR), PLAUR (gene 5329)", "experiment": "BSK_4H_uPAR: BioMAP Diversity Plus: 4H Assay for Urokinase-type plasminogen activator receptor (uPAR) Biomarker Activity (AID 2283030)", "details": "primary human endothelial cells (HUVEC); actives raise or lower the signal", "outline": "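Cell-surface uPAR ELISA signal, measured 24 h after dosing human umbilical vein endothelial cells, was analyzed with bidirectional fitting relative to DMSO. Parallel SRB staining of total protein tracked overt cytotoxicity.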", "values": [
      {"smiles": "COc1ccc(C(=O)c2ccccc2)c(O)c1", "outcome": "inactive"},
      {"smiles": "CC(C)CCCCCOC(=O)CS", "outcome": "inactive"},
      {"smiles": "Nc1ccc(C(=O)O)cc1", "outcome": "inactive"},
      {"smiles": "CC(Cl)COP(=O)(OCC(C)Cl)OCC(C)Cl", "note": "(stereo unspecified)", "outcome": "inactive"},
      {"smiles": "CCc1cccc(C)c1N(C(=O)CS(=O)(=O)O)C(C)COC", "note": "(stereo unspecified)", "outcome": "inactive"},
      {"smiles": "CCCCCCCCC(CO)CCCCCC", "note": "(stereo unspecified)", "AC50": "2.51 µM (active)"},
      {"smiles": "CC1=CC=C(C(C)C)CC1", "outcome": "inactive"},
      {"smiles": "C=CC(=O)OCCCCCCCC(C)C", "outcome": "inactive"},
      {"smiles": "Fc1ccc(Br)cc1", "outcome": "inactive"},
      {"smiles": "CCCCCCCCCCCC(C)=O", "outcome": "inactive"},
      {"smiles": "C=CC(=O)NCOCCCC", "outcome": "inactive"},
      {"smiles": "CC(C)[N+](C)(CCOC(=O)C1c2ccccc2Oc2ccccc21)C(C)C", "outcome": "inactive"},
      {"smiles": "Oc1c(Cl)cc(Cl)c(Cl)c1Cl", "AC50": "20 µM (active)"},
      {"smiles": "C=C(C)C(=O)OCCCCCCCCCCCC", "outcome": "inactive"},
      {"smiles": "Clc1cc(Cl)c(Cl)c(Cl)c1Cl", "outcome": "inactive"},
      {"smiles": "CCOC(=O)/C=C\\C(=O)OCC", "outcome": "inactive"},
      {"smiles": "CC(C)C(=O)OCCc1ccccc1", "outcome": "inactive"},
      {"smiles": "CCOC(=O)C1=NN(c2ccc(Cl)cc2Cl)C(C)(C(=O)OCC)C1", "note": "(stereo unspecified)", "outcome": "inactive"},
      {"smiles": "C=CCCCCCCCCC=O", "outcome": "inactive"},
      {"smiles": "Nc1nc(N)nc(-c2ccccc2)n1", "outcome": "inactive"},
      {"smiles": "c1ccc(Nc2cccc3ccccc23)cc1", "AC50": "35.4 µM (active) and 35.1 µM (active)"},
      {"smiles": "CCCCCCOC(=O)CCCCC(=O)OCCCCCC", "outcome": "inactive"},
      {"smiles": "COC(OC)(C(=O)c1ccccc1)c1ccccc1", "outcome": "inactive"},
      {"smiles": "Cc1c(O)cccc1O", "outcome": "inactive"},
      {"smiles": "CC/C=C\\C/C=C\\C/C=C\\CCCCCCCC(=O)OC", "AC50": "30.9 µM (active)"},
      {"smiles": "CC(c1cc(C(C)(C)C)cc(C(C)(C)C)c1O)c1cc(C(C)(C)C)cc(C(C)(C)C)c1O", "outcome": "inactive"}
    ]}
  ]
}
